We go through 40 sequences from paper PMC9838217, “Structure of SALL4 zinc finger domain reveals link between AT-rich DNA binding and Okihiro syndrome”.

Changes are numbered by the printed parent chain.

For the first experiment, the target named is T1, SALL4 ZFC4 WT (HT-SELEX) (Mus musculus, UniProt Q8BX22 870-940).
T1 sequence: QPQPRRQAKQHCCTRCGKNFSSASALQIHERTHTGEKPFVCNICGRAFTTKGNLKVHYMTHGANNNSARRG
Kind of experiment: HT-SELEX; high values mean tight binding. The settings on record: protein: recombinant; vector His6-GST; dsDNA, one strand shown. The method in brief:
(§1)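 Each canonical k-mer's binding signal is its read fraction expressed as fold change over the initial random library. Reads came from MiSeq sequencing, scanned for 6-mers, after up to 6 triplicate cycles in which purified recombinant mouse SALL4 zinc finger cluster 4 (residues 870–940, 1 µg) bound library DNA (1.5 µg first cycle, 200 ng later) in 100 µl of 10 mM Tris–HCl pH 7.5, 50 mM NaCl, poly(dI-dC), DTT for 10 min at room temperature. Complexes were then Ni2+ bead-captured, washed, PCR-amplified and reselected.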
Consider CCTATA, for which the binding signal was determined as 1.35 ± 0.0444 fold-change vs cycle 0.
As for AAACGA, the binding signal was 1.06 ± 0.0291 fold-change vs cycle 0.
The same measure, in the same setting: in the case of CTCTTC it was 1.02 ± 0.0449 fold-change vs cycle 0; in that of ATGTAG, 1.34 ± 0.0549 fold-change vs cycle 0.
Still for that read-out and setting: under GAAAAC stands 1.08 ± 0.0562 fold-change vs cycle 0; under GATCAA, 1.21 ± 0.0612 fold-change vs cycle 0.
For AATACC, the binding signal is 1.3 ± 0.0373 fold-change vs cycle 0.
Regarding ATAAAG, the binding signal worked out at 2.23 ± 0.104 fold-change vs cycle 0.
Turning to ACACCA, the binding signal was found to be 0.735 ± 0.0297 fold-change vs cycle 0.
Still for that read-out and setting: in the case of CAGTAA it was 1.35 ± 0.0452 fold-change vs cycle 0; in that of CATGAA, 1.36 ± 0.0383 fold-change vs cycle 0.
On the same count and under the same terms, in the case of CTTCAA it was 1.25 ± 0.0505 fold-change vs cycle 0; in that of ACTTCA, 1.4 ± 0.0494 fold-change vs cycle 0; in that of CTGTCA, 0.753 ± 0.03 fold-change vs cycle 0.
In the case of AAGCAC, the binding signal is 0.582 ± 0.0244 fold-change vs cycle 0.
For the sequence ATTTAA, the binding signal was 3.2 ± 0.134 fold-change vs cycle 0.
The same measure, in the same setting: under AACTGA stands 1.35 ± 0.0349 fold-change vs cycle 0.
As to AATACT, the binding signal turned out to be 2.02 ± 0.117 fold-change vs cycle 0.
On the same count and under the same terms, in the case of ACTAGG it was 0.871 ± 0.0329 fold-change vs cycle 0.
Same read-out and setting: under AAGGAT stands 1.54 ± 0.0522 fold-change vs cycle 0; under AAGATG, 1.395 ± 0.00326 fold-change vs cycle 0; under AGGAGG, 0.615 ± 0.0373 fold-change vs cycle 0.
Still for that read-out and setting: in the case of AGGTAA it was 1.45 ± 0.0617 fold-change vs cycle 0; in that of ATAAGA, 2.45 ± 0.123 fold-change vs cycle 0.
GGGTTA: the binding signal stood at 0.864 ± 0.0423 fold-change vs cycle 0.
As for AGCGAA, the binding signal was found to be 0.492 ± 0.0304 fold-change vs cycle 0.
On the same count and under the same terms, in the case of AGCATA it was 1.26 ± 0.0848 fold-change vs cycle 0.
Still for that read-out and setting: under AAGGTA stands 1.42 ± 0.048 fold-change vs cycle 0; under ACCGTA, 0.728 ± 0.0197 fold-change vs cycle 0; under AGTCAG, 0.822 ± 0.0342 fold-change vs cycle 0.
On the same count and under the same terms, under ATAGAG stands 1.4 ± 0.0362 fold-change vs cycle 0; under AGAAAC, 1.21 ± 0.0656 fold-change vs cycle 0; under GACTCA, 0.768 ± 0.0401 fold-change vs cycle 0.
Turning to AACTAG, the binding signal is 1.31 ± 0.0615 fold-change vs cycle 0.
Same read-out and setting: in the case of AAGGGT it was 0.858 ± 0.0423 fold-change vs cycle 0; in that of GAGGAA, 0.874 ± 0.0788 fold-change vs cycle 0.
CTGGAC: the binding signal was 0.396 ± 0.0407 fold-change vs cycle 0.
On the same count and under the same terms, in the case of AATCCT it was 1.47 ± 0.0694 fold-change vs cycle 0; in that of ACATGT, 1.28 ± 0.0279 fold-change vs cycle 0.
Same read-out and setting: under AATCAG stands 1.32 ± 0.0871 fold-change vs cycle 0.

The next experiment addresses T2, SALL4 ZFC4 R900W (HT-SELEX) (Mus musculus, UniProt Q8BX22 870-940, R900W).
T2 sequence: T1 sequence with R31W
Nature of the experiment: HT-SELEX; high values mean tight binding. The note with it: protein: recombinant; vector His6-GST; dsDNA, one strand shown. Summed up:
as §1
Turning to CCTATA, the binding signal was 1.4 ± 0.0411 fold-change vs cycle 0.
The same measure, in the same setting: under CTCTTC stands 1.24 ± 0.0397 fold-change vs cycle 0; under ATGTAG, 1.41 ± 0.0727 fold-change vs cycle 0.
On the same count and under the same terms, in the case of GAAAAC it was 1.19 ± 0.062 fold-change vs cycle 0.
Still for that read-out and setting: under GATCAA stands 1.36 ± 0.014 fold-change vs cycle 0; under AATACC, 1.33 ± 0.0245 fold-change vs cycle 0; under ATAAAG, 2.12 ± 0.11 fold-change vs cycle 0.
With ACACCA, the binding signal was 0.841 ± 0.0318 fold-change vs cycle 0.
Turning to CAGTAA, the binding signal is 1.48 ± 0.063 fold-change vs cycle 0.
The same measure, in the same setting: under CATGAA stands 1.4 ± 0.0692 fold-change vs cycle 0; under CTTCAA, 1.41 ± 0.0826 fold-change vs cycle 0.
Same read-out and setting: in the case of ACTTCA it was 1.53 ± 0.0862 fold-change vs cycle 0.
On the same count and under the same terms, in the case of CTGTCA it was 0.862 ± 0.0445 fold-change vs cycle 0; in that of AAGCAC, 0.678 ± 0.0144 fold-change vs cycle 0; in that of ATTTAA, 2.48 ± 0.146 fold-change vs cycle 0.
As to AACTGA, the binding signal is 1.44 ± 0.0702 fold-change vs cycle 0.
Take AATACT: the binding signal is 1.99 ± 0.126 fold-change vs cycle 0.
Still for that read-out and setting: in the case of ACTAGG it was 1.01 ± 0.0248 fold-change vs cycle 0; in that of AAGGAT, 1.72 ± 0.118 fold-change vs cycle 0; in that of AAGATG, 1.5 ± 0.0687 fold-change vs cycle 0.
The same measure, in the same setting: in the case of AGGAGG it was 0.701 ± 0.0545 fold-change vs cycle 0; in that of AGGTAA, 1.58 ± 0.118 fold-change vs cycle 0; in that of ATAAGA, 2.3 ± 0.143 fold-change vs cycle 0.
Still for that read-out and setting: in the case of GGGTTA it was 0.939 ± 0.0501 fold-change vs cycle 0; in that of AGCGAA, 0.566 ± 0.0332 fold-change vs cycle 0; in that of AGCATA, 1.27 ± 0.0243 fold-change vs cycle 0.
Turning to AAGGTA, the binding signal was 1.59 ± 0.0717 fold-change vs cycle 0.
The same measure, in the same setting: under ACCGTA stands 0.818 ± 0.0316 fold-change vs cycle 0.
Same read-out and setting: under AGTCAG stands 0.958 ± 0.0579 fold-change vs cycle 0; under ATAGAG, 1.43 ± 0.0403 fold-change vs cycle 0.
Same read-out and setting: in the case of AGAAAC it was 1.36 ± 0.0395 fold-change vs cycle 0; in that of GACTCA, 0.889 ± 0.022 fold-change vs cycle 0.
Regarding AACTAG, the binding signal was 1.4 ± 0.0768 fold-change vs cycle 0.
Same read-out and setting: in the case of AAGGGT it was 1.01 ± 0.023 fold-change vs cycle 0; in that of GAGGAA, 1.03 ± 0.0537 fold-change vs cycle 0; in that of CTGGAC, 0.495 ± 0.0552 fold-change vs cycle 0.
The same measure, in the same setting: in the case of AATCCT it was 1.58 ± 0.0929 fold-change vs cycle 0; in that of ACATGT, 1.4 ± 0.0207 fold-change vs cycle 0; in that of AATCAG, 1.38 ± 0.0901 fold-change vs cycle 0.

The target in the next experiment is T3, SALL4 ZFC4 G921D (HT-SELEX) (Mus musculus, UniProt Q8BX22 870-940, G921D).
T3 sequence: T1 sequence with G52D
Nature of the experiment: HT-SELEX; high values mean tight binding. The note with it: protein: recombinant; vector His6-GST; dsDNA, one strand shown. Summed up: as §1
As for ATAAAG, the binding signal is 1.79 ± 0.17 fold-change vs cycle 0.
On the same count and under the same terms, in the case of ACACCA it was 0.903 ± 0.0271 fold-change vs cycle 0.
Consider CAGTAA, for which the binding signal was 1.37 ± 0.109 fold-change vs cycle 0.
Take CTTCAA: the binding signal came out at 1.33 ± 0.122 fold-change vs cycle 0.
Still for that read-out and setting: under CTGTCA stands 0.932 ± 0.0438 fold-change vs cycle 0.
On the same count and under the same terms, under AAGCAC stands 0.796 ± 0.0229 fold-change vs cycle 0; under ATTTAA, 2.15 ± 0.212 fold-change vs cycle 0; under AATACT, 1.82 ± 0.161 fold-change vs cycle 0.
The same measure, in the same setting: under AGGAGG stands 0.762 ± 0.023 fold-change vs cycle 0.
In the case of ATAAGA, the binding signal was determined as 1.92 ± 0.245 fold-change vs cycle 0.
Still for that read-out and setting: in the case of GGGTTA it was 0.958 ± 0.0312 fold-change vs cycle 0; in that of AGCGAA, 0.686 ± 0.0519 fold-change vs cycle 0; in that of ACCGTA, 0.868 ± 0.0103 fold-change vs cycle 0.
Same read-out and setting: under ATAGAG stands 1.38 ± 0.0574 fold-change vs cycle 0; under AGAAAC, 1.31 ± 0.0847 fold-change vs cycle 0.
Same read-out and setting: in the case of GACTCA it was 0.937 ± 0.0191 fold-change vs cycle 0; in that of CTGGAC, 0.584 ± 0.0722 fold-change vs cycle 0.
